PERK inh: block of dimerizer-induced PERK translation repression, primary screen, PERK inhibitor project, CHO PERK-DD cells, SEAP luminescence, HTS; Eukaryotic translation initiation factor 2-alpha kinase 3 (Homo sapiens), Q9NZJ5; CHO PERK-DD fusion, SEAP luminescence translation reporter; inhibition, % at 5.6 µM; hit rate 0.17% among 220,000; AID 1416, 2008;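 active = inhibition above the mean inhibition of all tested compounds plus 3 SD, set separately per screening campaign, cut at about 2.9% in these data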;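 note: PERK kinase domain activated by AP20187 dimerizer at 100 nM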
eIF4E 4G PPI: eIF4E–eIF4G protein interaction inhibitors, primary screen, biochemical, uHTS, TR-FRET, eIF4GI fragment; inhibition, % at 21.7 µM; hit rate 0.37% among 220,000; TR-FRET eIF4E-eIF4GI(517-606) binding, 2 h; Eukaryotic translation initiation factor 4E (Mus musculus) + Eukaryotic translation …; AID 782, 2007;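 active = inhibition above about 30%, limit read from the data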
EP2 modulator: EP2 receptor modulators, cAMP readout, primary screen, cell-based, HTRF cAMP, PGE2 stimulation; induction, % at 25 µM; hit rate 0.83% among 260,000; EP2-expressing cells, cAMP HTRF FRET, PGE2 co-stimulation; Prostaglandin E2 receptor EP2 subtype (Homo sapiens), P43116;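 active = compounds whose cAMP rise, as percent of the full-agonist control response, exceeds 60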;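 note: rat C6 glioma line stably carrying human EP2 under a CMV promoter; the protocol text gives 20 µM as final concentration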
PGE2 EP2 inh: human EP2 receptor antagonists, primary screen, TR-FRET cAMP, C6 glioma cells | C6 glioma cells expressing human EP2; cells stimulated with saturating PGE2 | inhibition, % at 25 µM | hit rate 0.52% among 260,000;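 active = percent inhibition above 40 after rounding to a whole number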;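 note: rat C6 glioma host cells with rolipram phosphodiesterase inhibitor present; the protocol text gives 20 µM as final concentration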
Numbers stand for hits; – = inactive; · = no result shown; [ ] = remark or other dose. The list is not random: actives were taken first. Their share in the collection is about 1.8%.

SMILES	PERK inh	eIF4E 4G PPI	EP2 modulator	PGE2 EP2 inh
c1csc(-c2nn3c(Cn4cnc5ccccc54)nnc3s2)c1	–	33	–	–
C[C@@H]1C[C@H](C)CN(S(=O)(=O)c2cc(Cl)c(Oc3ccc([N+](=O)[O-])cc3Cl)c(Cl)c2)C1	·	·	–	43.9
O=[N+]([O-])c1ccc(C2NS(=O)(=O)N=C3CCCCCN32)cc1 (centres undefined)	3.6	–	–	–
COc1ccc(CCNc2nc(-c3ccc(F)cc3)cs2)cc1OC	·	·	–	–
COCCn1nnnc1C(c1ccccc1OC)N1CCC(C(N)=O)CC1 (centres undefined)	·	·	–	–
Cc1nn(CCCC(=O)Nc2sc3c(c2C#N)CCC3)c(C)c1[N+](=O)[O-]	–	–	–	–
CCCc1nn(CC(=O)NCc2ccco2)c(=O)c2cc3ccsc3n12	·	·	–	·
OC1C[C@H]2CC[C@@H](C1)N2CCCN1c2ccccc2Sc2ccc(Cl)cc21 (some centres undefined)	·	·	–	47.1
c1ccc2cc(-c3cc(-c4cc(-c5ccc6ccccc6c5)on4)no3)ccc2c1	·	·	–	45.3
CC(=O)OC[C@]1(OC(C)=O)C[C@@]23CC[C@H]4[C@@](C)(CCC[C@@]4(C)C(=O)O)[C@@H]2CC[C@@H]1C3	–	–	–	–
CCCCCC(=O)NC(NC(=S)N1CCOCC1)C(Cl)(Cl)Cl (centres undefined)	–	–	–	–
C/C(=N/NC(=O)c1cccs1)c1ccco1	–	–	–	–
CN(C)c1ccc(/C=C/c2ccc3ccccc3[n+]2C)cc1	–	–	–	100.4
CC(C)(C)c1c2c(c(C(C)(C)C)c3c1OCN(Cc1ccccc1)C3)OCN(Cc1ccccc1)C2	·	·	–	80.5
c1ccc(-c2nc3ccccc3c3nc4ccccc4n23)cc1	–	–	64.3	–
O=C(COc1ccccc1)Nc1ccccc1N1CCCC1	·	·	–	–
Cc1ccc(/C=N/n2c(-c3cccs3)n[nH]c2=S)cc1	–	–	–	–
COc1ccc(NC(=O)N(CCc2ccccc2)Cc2cc3cccc(C)c3[nH]c2=O)cc1	·	·	–	–
CCCc1nc2cc(CC(=O)OC)ccc2o1	3.1	–	–	–
O=C(NCC1(c2ccccc2)CCCC1)C(=O)NCC1(c2ccccc2)CCCC1	–	–	–	–
CCc1c(C)[nH]c2ccc(C)cc2c1=S	·	·	–	–
O=C(CSc1nc2ccccc2s1)CSc1nc2ccccc2s1	–	–	–	–
CCc1c(C)nc2cc(-c3ccc(OC)c(OC)c3)nn2c1N1CCNCC1	·	·	–	–
COc1ccc(-n2nnnc2SCC(=O)N(C2CCCCC2)C2CCCCC2)cc1OC	·	·	69.2	–
O=c1cnnc(N/N=C/c2cccs2)[nH]1	4.0	–	–	–
SMILES	PERK inh	eIF4E 4G PPI	EP2 modulator	PGE2 EP2 inh
Cc1cc(NC(=O)c2cc(-c3ccc(O)cc3)on2)no1	–	–	–	–
Cc1oc(C)c(C(=O)O)c1C(=O)O	–	–	–	–
C=CCn1c(-c2ccoc2)n[nH]c1=S	–	65.2	–	–
NC(=O)CSc1nnc(CSc2ncccn2)n1-c1ccccc1	3.0	–	–	–
Cc1nn(CC(=O)N2CCCC2c2nc3ccccc3[nH]2)c(=O)c2ccccc12 (centres undefined)	·	·	–	·
CCNc1nc(NCC)nc(SCCOC(=O)c2ccccc2)n1	–	–	63.3	–
CCN(c1ccccc1)S(=O)(=O)c1cc(NC(=O)Nc2ccccc2C#N)ccc1Cl	–	–	–	–
CCC(=O)N1CCN(c2ccc(NC(=O)c3ccc([N+](=O)[O-])o3)cc2)CC1	–	–	–	45.9
O=C(O)c1cccc(S(=O)(=O)Nc2ccccc2Cl)c1	–	–	–	·
Cc1[nH]n(-c2ccccc2)c(=S)c1C=Nc1cccc([N+](=O)[O-])c1	–	54.8	–	–
C[C@H]1C[C@@H]2[C@@H]3CCC4=CC(=O)C=C[C@@]4(C)[C@@]3(F)[C@H](O)C[C@@]2(C)[C@]1(O)C(=O)COP(=O)(O)O	·	·	–	41.6
C/C(=N\NC(=O)Cc1cccn1C)c1ccco1	–	43.8	–	–
COCCCn1c(=S)[nH]c2sc3c(c2c1=O)CCCS3	–	–	–	45.1
CC(=O)c1ccc(S(=O)(=O)N2CCCCCC2)cc1	·	·	–	94
c1ccc(-c2nc3nonc3c3nc4ccccc4n23)cc1	–	–	–	–
O=C1C(N2CCOCC2)=C(n2nnc3ccccc32)C(=O)c2ccccc21	–	–	–	40.0
CCCN(Cc1ccccc1)C(=S)Nc1ccc(C(C)=O)cc1	–	–	–	–
Cc1ccc(O)c(C2=Nc3ccccc3N=C(c3ccco3)C2)c1	–	–	63	–
C=CCOc1c(Cl)cc(C2C(C#N)=C(N)OC3=C2C(=O)CC(C)(C)C3)cc1OC (centres undefined)	·	·	–	–
O=C(/C(=C/O)N=Nc1ccc(Cl)cc1)c1ccncc1	–	–	–	–
CC(=O)C1C(c2ccc(C)cc2)c2c(noc2C)CC1(C)O (centres undefined)	–	–	–	–
Cc1ccc(-c2oc3ccccc3c(=O)c2O)cc1	–	–	–	–
CCCN1C(=O)/C(=C/c2ccncc2)SC1=S	–	–	–	–
O=Cc1cccc(OC(=O)c2ccc(Cl)cc2Cl)c1	–	–	63.7	–
O=C(NC12CC3CC(CC(C3)C1)C2)C1CCCN(S(=O)(=O)c2cccc(Cl)c2)C1 (centres undefined)	·	·	–	–
SMILES	PERK inh	eIF4E 4G PPI	EP2 modulator	PGE2 EP2 inh
O=C(/C=C/c1ccco1)NC(=S)NNC(=O)c1ccccc1O	·	·	–	–
Cc1cc2cc(CN(Cc3ccc4c(c3)OCO4)Cc3nnnn3C3CCCC3)c(=O)[nH]c2cc1C	–	–	63.9	–
O=C(NCCO)/C(=C/c1cccs1)NC(=O)c1cccs1	·	·	–	–
Cc1csc(SCC(=O)Nc2ccc3c(c2)OCCO3)n1	–	–	–	–
O=C(Nc1cccc(S(=O)(=O)NC2=NCCC2)c1)c1cc(-c2ccco2)nc2ccccc12	3.2	47.9	–	–
CN(C)c1ccc(C(=C2C=CC(=[N+](C)C)C=C2)c2ccccc2)cc1	·	·	–	81
CCOC(=O)c1c(-c2cccc([N+](=O)[O-])c2)csc1N	–	–	–	–
C[N+](C)(C)CCC(=O)c1cccc2ccccc12	·	·	–	106.3
COc1cc(NC(=O)c2ccccc2C)ccc1NC(=O)c1ccco1	·	·	–	–
O=C(CNCC1CCCO1)Nc1ccccc1N1CCCCCC1 (centres undefined)	–	–	62.0	–
COc1ccc(C2CCN(Cc3nnnn3C3CCCC3)CC2)cc1	·	·	–	·
Cc1cc(C)c(NC(=O)CSc2nnc3c(n2)[nH]c2ccc(F)cc23)c(C)c1	·	·	–	–
Cc1cc(C)c(Nc2cc(S(=O)(=O)O)c(N)c3c2C(=O)c2ccccc2C3=O)c(C)c1	–	56.1[fluorescence artefact?]	–	–
